From PubChem BioAssay AID1159580 (chemical genetic matrix, 2015)
Hit rate of the full screen: of about 5,500 compounds, about 2,000 (36%) were called active. Another 18% or so got no clear call; they are omitted. Some of the results follow. A number with no mark means an inactive call. Rule as the data show it: active = normalized growth mostly below about 0.91 (no sharp cut-off); inconclusive = no clear call, values can overlap the other calls; inactive = mostly above about 0.92.

Test: chemical genetic growth profiling, strain panel (AID 1159580);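 also: tested at 20 µM; growth read once vehicle control cultures reached saturation at 30 °C; 1 = growth at the plate median or of vehicle wells; lower values mean less growth of the strain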
Conditions: growth OD

With `CC(=O)O[C@H]1CC[C@@]2(C)C(CC[C@]3(C)C2C(=O)C=C2C4[C@@H](C)[C@H](C)CC[C@]4(C(=O)O)CC[C@]23C)C1(C)C` (stereo partly drawn) the normalized growth (S. cerevisiae deletion strains, locus YAL013W, strain DEP1, active compounds read low) was 1, the normalized growth (S. cerevisiae deletion strains, locus YBR021W, strain FUR4, active compounds read low) was 1.03 and the normalized growth (S. cerevisiae deletion strains, locus YBR229C, strain ROT2, active compounds read low) was 1.01. The normalized growth (S. cerevisiae deletion strains, locus YCL029C, strain bik1, active compounds read low) was 0.989, the normalized growth (S. cerevisiae deletion strains, locus YDL035C, strain GPR1, active compounds read low) was 0.993 and the normalized growth (S. cerevisiae deletion strains, locus YDL074C, strain BRE1, active compounds read low) was 0.981. The normalized growth (S. cerevisiae deletion strains, locus YDL101C, strain DUN1, active compounds read low) was 1.01, the normalized growth (S. cerevisiae deletion strains, locus YDL185W, strain tfp1, active compounds read low) was 0.971 and the normalized growth (S. cerevisiae deletion strains, locus YDL192W, strain arf1, active compounds read low) was 0.992. For the same compound, the normalized growth (S. cerevisiae deletion strains, locus YDR101C, strain arx1, active compounds read low) was 1.01, the normalized growth (S. cerevisiae deletion strains, locus YDR162C, strain NBP2, active compounds read low) was 1.03 and the normalized growth (S. cerevisiae deletion strains, locus YDR318W, strain mcm21, active compounds read low) was 0.995. It also gave a normalized growth (S. cerevisiae deletion strains, locus YDR388W, active compounds read low) of 1, a normalized growth (S. cerevisiae deletion strains, locus YDR502C, strain sam2, active compounds read low) of 0.982 and a normalized growth (S. cerevisiae deletion strains, locus YEL061C, strain CIN8, active compounds read low) of 1.01. It also gave a normalized growth (S. cerevisiae deletion strains, locus YER110C, active compounds read low) of 0.988, a normalized growth (S. cerevisiae deletion strains, locus YER155C, strain BEM2, active compounds read low) of 1.01 and a normalized growth (S. cerevisiae deletion strains, locus YER167W, strain BCK2, active compounds read low) of 0.991. For the same compound, the normalized growth (S. cerevisiae deletion strains, locus YGL078C, strain dbp3, active compounds read low) was 1.01, the normalized growth (S. cerevisiae deletion strains, locus YGL086W, strain mad1, active compounds read low) was 1.04 and the normalized growth (S. cerevisiae deletion strains, locus YGL248W, strain PDE1, active compounds read low) was 1.01. The normalized growth (S. cerevisiae deletion strains, locus YGR078C, strain PAC10, active compounds read low) was 1.01, the normalized growth (S. cerevisiae deletion strains, locus YGR135W, strain pre9, active compounds read low) was 1 and the normalized growth (S. cerevisiae deletion strains, locus YGR229C, strain SMI1, active compounds read low) was 0.994. For the same compound, the normalized growth (S. cerevisiae deletion strains, locus YGR252W, strain gcn5, active compounds read low) was 1, the normalized growth (S. cerevisiae deletion strains, locus YHR030C, strain SLT2, active compounds read low) was 1.01 and the normalized growth (S. cerevisiae deletion strains, locus YHR079C, strain IRE1 (second series), active compounds read low) was 0.997. For the same compound, the normalized growth (S. cerevisiae deletion strains, locus YHR094C, strain hxt1, active compounds read low) was 0.989, the normalized growth (S. cerevisiae deletion strains, locus YHR129C, strain ARP1, active compounds read low) was 1.01 and the normalized growth (S. cerevisiae deletion strains, locus YHR200W, strain rpn10, active compounds read low) was 1.01. It also gave a normalized growth (S. cerevisiae deletion strains, locus YIL066C, strain RNR3, active compounds read low) of 1, a normalized growth (S. cerevisiae deletion strains, locus YIL073C, strain SPO22, active compounds read low) of 1.03 and a normalized growth (S. cerevisiae deletion strains, locus YIL125W, strain kgd1, active compounds read low) of 0.98. It also gave a normalized growth (S. cerevisiae deletion strains, locus YIR030C, strain dcg1, active compounds read low) of 0.992, a normalized growth (S. cerevisiae deletion strains, locus YJL095W, strain BCK1, active compounds read low) of 1.02 and a normalized growth (S. cerevisiae deletion strains, locus YJL134W, strain LCB3, active compounds read low) of 1.01. The normalized growth (S. cerevisiae deletion strains, locus YJL168C, strain set2, active compounds read low) was 0.988, the normalized growth (S. cerevisiae deletion strains, locus YJL187C, strain SWE1 (second series), active compounds read low) was 1 and the normalized growth (S. cerevisiae deletion strains, locus YJR043C, strain POL32, active compounds read low) was 1.02. For the same compound, the normalized growth (S. cerevisiae deletion strains, locus YKL009W, strain mrt4, active compounds read low) was 1.52 [resistant] (active), the normalized growth (S. cerevisiae deletion strains, locus YKL068W, active compounds read low) was 1.03 and the normalized growth (S. cerevisiae deletion strains, locus YKL085W, strain MDH1 (second series), active compounds read low) was 1.08 [resistant] (active). The normalized growth (S. cerevisiae deletion strains, locus YKL085W, strain MDH1, active compounds read low) was 1.08 [resistant] (active), the normalized growth (S. cerevisiae deletion strains, locus YKR001C, strain vps1, active compounds read low) was 0.978 and the normalized growth (S. cerevisiae deletion strains, locus YLR039C, strain RIC1, active compounds read low) was 0.99. The normalized growth (S. cerevisiae deletion strains, locus YLR058C, strain SHM2, active compounds read low) was 1, the normalized growth (S. cerevisiae deletion strains, locus YLR102C, strain apc9, active compounds read low) was 0.99 and the normalized growth (S. cerevisiae deletion strains, locus YLR262C, strain YPT6, active compounds read low) was 1.02. It also gave a normalized growth (S. cerevisiae deletion strains, locus YLR268W, strain sec22, active compounds read low) of 0.979, a normalized growth (S. cerevisiae deletion strains, locus YLR330W, strain CHS5, active compounds read low) of 1.01 and a normalized growth (S. cerevisiae deletion strains, locus YLR342W, strain FKS1 (second series), active compounds read low) of 0.99. The normalized growth (S. cerevisiae deletion strains, locus YLR371W, strain rom2, active compounds read low) was 0.984, the normalized growth (S. cerevisiae deletion strains, locus YLR418C, strain cdc73, active compounds read low) was 0.946 and the normalized growth (S. cerevisiae deletion strains, locus YML016C, strain PPZ1, active compounds read low) was 1.01. The normalized growth (S. cerevisiae deletion strains, locus YML032C, strain rad52, active compounds read low) was 0.981, the normalized growth (S. cerevisiae deletion strains, locus YML124C, strain tub3, active compounds read low) was 0.995 and the normalized growth (S. cerevisiae deletion strains, locus YMR078C, strain ctf18, active compounds read low) was 1.01. For the same compound, the normalized growth (S. cerevisiae deletion strains, locus YMR223W, strain ubp8, active compounds read low) was 0.985, the normalized growth (S. cerevisiae deletion strains, locus YMR307W, strain GAS1, active compounds read low) was 1.1 and the normalized growth (S. cerevisiae deletion strains, locus YNL067W, strain RPL9B, active compounds read low) was 1.01. The normalized growth (S. cerevisiae deletion strains, locus YNL233W, strain BNI4, active compounds read low) was 1.02, the normalized growth (S. cerevisiae deletion strains, locus YNL250W, strain rad50, active compounds read low) was 0.989 and the normalized growth (S. cerevisiae deletion strains, locus YNL271C, strain bni1, active compounds read low) was 0.991. It also gave a normalized growth (S. cerevisiae deletion strains, locus YNL298W, strain CLA4, active compounds read low) of 1.01, a normalized growth (S. cerevisiae deletion strains, locus YNL307C, strain MCK1, active compounds read low) of 0.987 and a normalized growth (S. cerevisiae deletion strains, locus YNR052C, strain pop2, active compounds read low) of 0.978. For the same compound, the normalized growth (S. cerevisiae deletion strains, locus YOL006C, strain TOP1, active compounds read low) was 0.978, the normalized growth (S. cerevisiae deletion strains, locus YOL012C, strain htz1) was 0.848 and the normalized growth (S. cerevisiae deletion strains, locus YOL147C, strain pex11, active compounds read low) was 0.991. The normalized growth (S. cerevisiae deletion strains, locus YOR061W, strain CKA2, active compounds read low) was 0.99, the normalized growth (S. cerevisiae deletion strains, locus YOR069W, strain VPS5, active compounds read low) was 1.01 and the normalized growth (S. cerevisiae deletion strains, locus YOR136W, strain idh2, active compounds read low) was 0.987. For the same compound, the normalized growth (S. cerevisiae deletion strains, locus YOR144C, strain elg1, active compounds read low) was 0.992, the normalized growth (S. cerevisiae deletion strains, locus YOR184W, strain ser1, active compounds read low) was 0.995 and the normalized growth (S. cerevisiae deletion strains, locus YOR316C, strain cot1, active compounds read low) was 0.995. It also gave a normalized growth (S. cerevisiae deletion strains, locus YPL055C, strain LGE1, active compounds read low) of 0.994, a normalized growth (S. cerevisiae deletion strains, locus YPL241C, strain CIN2, active compounds read low) of 1.01 and a normalized growth (S. cerevisiae deletion strains, locus YPR119W, strain clb2, active compounds read low) of 1.01. For the same compound, the normalized growth (S. cerevisiae deletion strains, locus YPR141C, strain kar3, active compounds read low) was 0.995, the normalized growth (S. cerevisiae deletion strains, locus YPR163C, strain tif3, active compounds read low) was 1.01 and the normalized growth (S. cerevisiae deletion strains, locus YPR167C, strain met16, active compounds read low) was 0.978. The normalized growth (S. cerevisiae deletion strains, strain wtn01, active compounds read low) was 0.977 and the normalized growth (S. cerevisiae strains, strain wild type, active compounds read low) was 1.
